According to publication PMC7862700, “An all-to-all approach to the identification of sequence-specific readers for epigenetic DNA modifications on cytosine”:

Key:
Test in all cases: DAPPL (digital affinity profiling via proximity ligation, sequencing); 10 mM Tris-HCl pH 7.5, 50 mM NaCl, 1 mM DTT, 4% glycerol, room temperature, 30 min; GST-TFs on glutathione beads, 16-mer random dsDNA library, 0.1% formaldehyde crosslink after washing; high values mean tight binding
FLI1 = biological target: T1, FLI1 (Homo sapiens, UniProt Q01543 1-452); conditions: protein: recombinant; tags: N-terminal GST; dsDNA, one strand shown
T1 sequence: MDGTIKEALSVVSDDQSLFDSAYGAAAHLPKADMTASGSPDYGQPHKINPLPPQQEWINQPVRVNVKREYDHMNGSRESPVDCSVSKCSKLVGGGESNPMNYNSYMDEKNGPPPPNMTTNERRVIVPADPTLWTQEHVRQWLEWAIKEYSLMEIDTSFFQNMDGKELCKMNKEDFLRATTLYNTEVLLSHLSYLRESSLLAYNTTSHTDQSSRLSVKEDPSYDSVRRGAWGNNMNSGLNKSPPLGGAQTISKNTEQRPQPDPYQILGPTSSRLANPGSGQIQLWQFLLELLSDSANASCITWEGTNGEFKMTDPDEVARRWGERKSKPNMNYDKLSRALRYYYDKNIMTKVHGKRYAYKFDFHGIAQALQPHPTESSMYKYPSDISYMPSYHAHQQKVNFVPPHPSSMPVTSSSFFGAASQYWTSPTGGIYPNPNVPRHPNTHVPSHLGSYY
Outline: (§1)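 A tag-only sample was pooled with DNA-barcoded human transcription factors that had been expressed in yeast as GST fusions and captured on glutathione beads. The pools were incubated for 30 min at room temperature with 200 nmole of a random double-stranded 16-mer DNA library in Tris/NaCl/DTT/glycerol buffer, then washed, crosslinked with 0.1% formaldehyde, proximity-ligated (BsaI/T4 ligase, 1 h, 37 °C), PCR-amplified and sequenced on an Illumina NextSeq500. Binding signal is each hexamer's read frequency for a factor divided by its frequency for the tag-only sample.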

ELK1 = biological target: T2, ELK1 (Homo sapiens, UniProt P19419 1-428); conditions: protein: recombinant; tags: N-terminal GST; dsDNA, one strand shown
T2 sequence: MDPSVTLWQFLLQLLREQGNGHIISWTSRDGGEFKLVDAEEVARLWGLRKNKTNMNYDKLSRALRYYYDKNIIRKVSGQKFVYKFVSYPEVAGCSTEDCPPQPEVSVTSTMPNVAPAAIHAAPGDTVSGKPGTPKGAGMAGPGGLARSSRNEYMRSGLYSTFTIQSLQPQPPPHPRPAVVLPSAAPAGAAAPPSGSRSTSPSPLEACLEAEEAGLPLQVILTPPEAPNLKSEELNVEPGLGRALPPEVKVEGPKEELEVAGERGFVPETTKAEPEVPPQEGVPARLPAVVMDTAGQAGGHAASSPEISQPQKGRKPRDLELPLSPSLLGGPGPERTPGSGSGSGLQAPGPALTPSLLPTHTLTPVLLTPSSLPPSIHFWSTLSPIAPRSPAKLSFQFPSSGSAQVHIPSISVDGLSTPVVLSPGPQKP
Outline: as §1

GABPA = biological target: T3, GABPA (Homo sapiens, UniProt Q06546 1-454); conditions: protein: recombinant; tags: N-terminal GST; dsDNA, one strand shown
T3 sequence: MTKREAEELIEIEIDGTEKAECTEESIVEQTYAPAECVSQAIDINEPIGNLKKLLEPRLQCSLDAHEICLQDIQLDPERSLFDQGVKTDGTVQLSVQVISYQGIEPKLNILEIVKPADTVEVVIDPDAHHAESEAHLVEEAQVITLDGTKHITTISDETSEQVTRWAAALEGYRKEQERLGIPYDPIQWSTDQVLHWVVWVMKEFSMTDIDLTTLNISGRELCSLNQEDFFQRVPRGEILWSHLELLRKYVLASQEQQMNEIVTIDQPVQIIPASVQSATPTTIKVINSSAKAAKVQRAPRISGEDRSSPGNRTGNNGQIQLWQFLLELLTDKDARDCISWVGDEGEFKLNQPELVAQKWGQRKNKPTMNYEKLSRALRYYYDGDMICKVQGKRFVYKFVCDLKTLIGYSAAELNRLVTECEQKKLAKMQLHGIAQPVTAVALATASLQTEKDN
Outline: as §1

ERG = biological target: T4, ERG (Homo sapiens, UniProt P11308 1-479); conditions: protein: recombinant; tags: N-terminal GST; dsDNA, one strand shown
T4 sequence: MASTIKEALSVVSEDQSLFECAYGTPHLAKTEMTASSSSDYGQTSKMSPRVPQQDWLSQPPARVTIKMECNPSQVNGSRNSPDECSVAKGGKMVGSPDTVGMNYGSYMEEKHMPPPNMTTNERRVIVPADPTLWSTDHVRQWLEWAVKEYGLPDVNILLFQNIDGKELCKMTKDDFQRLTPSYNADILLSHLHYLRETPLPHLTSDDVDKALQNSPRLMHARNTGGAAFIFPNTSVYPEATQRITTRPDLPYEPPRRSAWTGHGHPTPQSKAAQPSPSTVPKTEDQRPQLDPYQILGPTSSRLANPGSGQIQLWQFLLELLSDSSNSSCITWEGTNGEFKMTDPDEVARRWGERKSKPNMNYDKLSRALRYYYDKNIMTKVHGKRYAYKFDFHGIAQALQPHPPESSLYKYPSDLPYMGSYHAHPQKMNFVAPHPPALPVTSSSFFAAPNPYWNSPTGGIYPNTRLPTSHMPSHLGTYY
Outline: as §1

ELF1 = ELF1 (Homo sapiens, UniProt P32519 1-619); conditions: protein: recombinant; tags: N-terminal GST; dsDNA, one strand shown
Outline: as §1

EHF = biological target: T5, EHF (Homo sapiens, UniProt Q9NZC4 1-300); conditions: protein: recombinant; tags: N-terminal GST; dsDNA, one strand shown
T5 sequence: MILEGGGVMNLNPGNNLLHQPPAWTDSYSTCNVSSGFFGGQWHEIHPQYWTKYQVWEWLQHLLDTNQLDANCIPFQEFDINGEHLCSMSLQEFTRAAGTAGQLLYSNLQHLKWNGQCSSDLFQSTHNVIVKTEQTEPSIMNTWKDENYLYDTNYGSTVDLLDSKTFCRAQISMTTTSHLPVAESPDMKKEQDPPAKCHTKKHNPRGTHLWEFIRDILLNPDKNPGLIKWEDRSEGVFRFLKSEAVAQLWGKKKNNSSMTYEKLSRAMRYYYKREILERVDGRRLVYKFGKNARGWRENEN
Outline: as §1

SPI1 = SPI1 (Homo sapiens, UniProt P17947 1-270); conditions: protein: recombinant; tags: N-terminal GST; dsDNA, one strand shown
Outline: as §1

SPIB = SPIB (Homo sapiens, UniProt Q01892 1-262); conditions: protein: recombinant; tags: N-terminal GST; dsDNA, one strand shown
Outline: as §1

ELK3 = biological target: T6, ELK3 (Homo sapiens, UniProt P41970 1-407); conditions: protein: recombinant; tags: N-terminal GST; dsDNA, one strand shown
T6 sequence: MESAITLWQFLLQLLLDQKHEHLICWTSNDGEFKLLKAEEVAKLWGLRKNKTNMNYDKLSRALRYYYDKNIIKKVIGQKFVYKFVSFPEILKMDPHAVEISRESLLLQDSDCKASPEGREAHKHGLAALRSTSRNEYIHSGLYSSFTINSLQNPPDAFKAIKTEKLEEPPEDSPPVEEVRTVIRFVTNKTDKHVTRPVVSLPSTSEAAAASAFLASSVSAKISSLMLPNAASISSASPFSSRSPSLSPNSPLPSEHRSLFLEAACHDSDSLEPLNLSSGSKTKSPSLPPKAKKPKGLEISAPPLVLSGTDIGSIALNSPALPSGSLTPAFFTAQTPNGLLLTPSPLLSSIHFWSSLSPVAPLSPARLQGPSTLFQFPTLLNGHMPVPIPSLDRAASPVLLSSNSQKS
Outline: as §1

FEV = biological target: T7, FEV (Homo sapiens, UniProt Q99581 1-238); conditions: protein: recombinant; tags: N-terminal GST; dsDNA, one strand shown
T7 sequence: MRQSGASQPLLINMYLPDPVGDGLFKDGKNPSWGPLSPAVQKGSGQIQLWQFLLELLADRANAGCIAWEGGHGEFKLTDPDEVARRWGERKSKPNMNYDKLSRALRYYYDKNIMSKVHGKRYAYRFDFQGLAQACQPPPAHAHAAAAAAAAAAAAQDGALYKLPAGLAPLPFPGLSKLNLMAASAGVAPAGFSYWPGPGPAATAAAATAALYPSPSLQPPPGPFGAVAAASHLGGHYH
Outline: as §1

ETV5 = ETV5 (Homo sapiens, UniProt P41161 1-510); conditions: protein: recombinant; tags: N-terminal GST; dsDNA, one strand shown
Outline: as §1

HSF1 = HSF1 (Homo sapiens, UniProt Q00613 1-529); conditions: protein: recombinant; tags: N-terminal GST; chain copies: 3; dsDNA, one strand shown
Outline: as §1

SPIC = biological target: T8, SPIC (Homo sapiens, UniProt Q8N5J4 1-248); conditions: protein: recombinant; tags: N-terminal GST; dsDNA, one strand shown
T8 sequence: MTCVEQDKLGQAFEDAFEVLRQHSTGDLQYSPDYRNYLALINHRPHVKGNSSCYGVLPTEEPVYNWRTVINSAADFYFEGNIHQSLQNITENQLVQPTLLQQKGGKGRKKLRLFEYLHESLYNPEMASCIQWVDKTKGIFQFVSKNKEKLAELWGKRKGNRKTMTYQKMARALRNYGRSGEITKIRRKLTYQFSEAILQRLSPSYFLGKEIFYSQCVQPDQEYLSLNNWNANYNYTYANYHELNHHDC
Outline: as §1

ELF4 = ELF4 (Homo sapiens, UniProt Q99607 1-663); conditions: protein: recombinant; tags: N-terminal GST; dsDNA, one strand shown
Outline: as §1

ELK4 = biological target: T9, ELK4 (Homo sapiens, UniProt P28324-2 1-405); conditions: protein: recombinant; tags: N-terminal GST; dsDNA, one strand shown
T9 sequence: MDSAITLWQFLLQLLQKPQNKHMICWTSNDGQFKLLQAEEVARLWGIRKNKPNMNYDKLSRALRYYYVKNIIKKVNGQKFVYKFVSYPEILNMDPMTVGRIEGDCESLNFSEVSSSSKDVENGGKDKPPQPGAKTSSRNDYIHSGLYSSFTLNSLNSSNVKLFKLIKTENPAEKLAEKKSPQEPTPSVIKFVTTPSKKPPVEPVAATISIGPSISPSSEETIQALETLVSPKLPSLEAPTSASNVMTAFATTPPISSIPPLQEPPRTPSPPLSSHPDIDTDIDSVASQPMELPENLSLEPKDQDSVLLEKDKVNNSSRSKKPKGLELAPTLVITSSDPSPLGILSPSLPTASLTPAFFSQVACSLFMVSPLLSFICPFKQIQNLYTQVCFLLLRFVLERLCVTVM
Outline: as §1

ETV2 = biological target: T10, ETV2 (Homo sapiens, UniProt O00321 1-342); conditions: protein: recombinant; tags: N-terminal GST; dsDNA, one strand shown
T10 sequence: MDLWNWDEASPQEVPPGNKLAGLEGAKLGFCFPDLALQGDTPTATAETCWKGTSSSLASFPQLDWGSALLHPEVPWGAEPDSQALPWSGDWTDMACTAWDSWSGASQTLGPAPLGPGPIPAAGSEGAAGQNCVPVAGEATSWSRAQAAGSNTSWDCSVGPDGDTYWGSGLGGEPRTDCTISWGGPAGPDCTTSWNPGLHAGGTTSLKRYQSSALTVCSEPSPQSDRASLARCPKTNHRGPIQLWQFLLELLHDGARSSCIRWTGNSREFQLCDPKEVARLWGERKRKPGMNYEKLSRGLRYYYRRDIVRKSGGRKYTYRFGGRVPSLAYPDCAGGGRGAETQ
Outline: as §1

ELF3 = biological target: T11, ELF3 (Homo sapiens, UniProt P78545 1-371); conditions: protein: recombinant; tags: N-terminal GST; dsDNA, one strand shown
T11 sequence: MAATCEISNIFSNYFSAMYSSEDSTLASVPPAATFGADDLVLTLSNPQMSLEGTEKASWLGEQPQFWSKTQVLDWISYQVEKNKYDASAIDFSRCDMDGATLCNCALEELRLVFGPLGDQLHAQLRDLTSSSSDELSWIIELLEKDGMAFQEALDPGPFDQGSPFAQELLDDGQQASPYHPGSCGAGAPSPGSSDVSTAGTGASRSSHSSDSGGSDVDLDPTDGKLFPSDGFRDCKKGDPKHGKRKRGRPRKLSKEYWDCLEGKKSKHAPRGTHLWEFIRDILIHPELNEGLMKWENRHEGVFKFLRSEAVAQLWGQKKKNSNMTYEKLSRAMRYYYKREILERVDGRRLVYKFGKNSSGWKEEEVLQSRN
Outline: as §1

CRX = CRX (Homo sapiens, UniProt O43186 1-299); conditions: protein: recombinant; tags: N-terminal GST; dsDNA, one strand shown
Outline: as §1

ETV1 = ETV1 (Homo sapiens, UniProt P50549 1-477); conditions: protein: recombinant; tags: N-terminal GST; dsDNA, one strand shown
Outline: as §1

CRX, sequence (O43186 whole entry): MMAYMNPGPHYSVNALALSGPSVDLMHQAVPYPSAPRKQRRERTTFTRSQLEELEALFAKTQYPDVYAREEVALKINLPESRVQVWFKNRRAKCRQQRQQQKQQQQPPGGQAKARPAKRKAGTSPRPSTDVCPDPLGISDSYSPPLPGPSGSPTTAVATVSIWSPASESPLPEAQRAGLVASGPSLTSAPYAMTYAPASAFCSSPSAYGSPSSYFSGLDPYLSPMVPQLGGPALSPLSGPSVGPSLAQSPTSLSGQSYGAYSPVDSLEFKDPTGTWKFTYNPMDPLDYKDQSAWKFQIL
HSF1, sequence (Q00613 whole entry): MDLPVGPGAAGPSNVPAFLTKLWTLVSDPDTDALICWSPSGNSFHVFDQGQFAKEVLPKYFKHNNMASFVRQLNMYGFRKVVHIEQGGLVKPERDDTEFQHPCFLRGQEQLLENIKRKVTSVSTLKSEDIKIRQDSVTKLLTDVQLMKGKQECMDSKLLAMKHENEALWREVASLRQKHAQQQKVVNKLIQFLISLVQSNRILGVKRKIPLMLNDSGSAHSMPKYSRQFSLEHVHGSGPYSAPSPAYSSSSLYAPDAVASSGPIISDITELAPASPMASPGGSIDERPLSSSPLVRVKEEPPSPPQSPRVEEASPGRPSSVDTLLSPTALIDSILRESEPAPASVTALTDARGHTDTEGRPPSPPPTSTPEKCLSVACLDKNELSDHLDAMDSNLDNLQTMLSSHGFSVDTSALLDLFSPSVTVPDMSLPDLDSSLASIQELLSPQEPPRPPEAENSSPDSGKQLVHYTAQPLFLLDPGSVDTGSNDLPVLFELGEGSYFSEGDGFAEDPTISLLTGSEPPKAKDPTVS
ETV5, sequence (P41161 whole entry): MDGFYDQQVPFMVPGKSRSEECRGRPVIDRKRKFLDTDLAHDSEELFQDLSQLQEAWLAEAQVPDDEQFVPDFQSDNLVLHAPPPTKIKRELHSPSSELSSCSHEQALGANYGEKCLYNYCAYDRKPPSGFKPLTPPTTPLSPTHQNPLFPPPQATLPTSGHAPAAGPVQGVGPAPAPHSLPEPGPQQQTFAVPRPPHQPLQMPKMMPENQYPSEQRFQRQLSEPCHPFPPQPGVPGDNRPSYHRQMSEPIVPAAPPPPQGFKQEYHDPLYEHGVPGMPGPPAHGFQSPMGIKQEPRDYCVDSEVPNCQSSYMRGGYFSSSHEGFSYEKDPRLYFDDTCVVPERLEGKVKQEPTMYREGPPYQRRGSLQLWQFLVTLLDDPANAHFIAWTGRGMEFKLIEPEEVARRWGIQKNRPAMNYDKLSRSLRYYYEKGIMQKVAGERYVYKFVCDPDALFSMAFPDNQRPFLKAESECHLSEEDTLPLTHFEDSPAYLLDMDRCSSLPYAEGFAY
SPIB, sequence (Q01892 whole entry): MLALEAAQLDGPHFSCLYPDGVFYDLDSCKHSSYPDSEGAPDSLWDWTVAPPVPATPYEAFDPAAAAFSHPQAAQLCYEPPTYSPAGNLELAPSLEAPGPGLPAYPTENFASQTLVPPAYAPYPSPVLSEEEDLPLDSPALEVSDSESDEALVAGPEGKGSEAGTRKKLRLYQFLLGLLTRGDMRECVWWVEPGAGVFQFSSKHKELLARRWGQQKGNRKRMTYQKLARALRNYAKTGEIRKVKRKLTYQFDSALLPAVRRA
ETV1, sequence (P50549 whole entry): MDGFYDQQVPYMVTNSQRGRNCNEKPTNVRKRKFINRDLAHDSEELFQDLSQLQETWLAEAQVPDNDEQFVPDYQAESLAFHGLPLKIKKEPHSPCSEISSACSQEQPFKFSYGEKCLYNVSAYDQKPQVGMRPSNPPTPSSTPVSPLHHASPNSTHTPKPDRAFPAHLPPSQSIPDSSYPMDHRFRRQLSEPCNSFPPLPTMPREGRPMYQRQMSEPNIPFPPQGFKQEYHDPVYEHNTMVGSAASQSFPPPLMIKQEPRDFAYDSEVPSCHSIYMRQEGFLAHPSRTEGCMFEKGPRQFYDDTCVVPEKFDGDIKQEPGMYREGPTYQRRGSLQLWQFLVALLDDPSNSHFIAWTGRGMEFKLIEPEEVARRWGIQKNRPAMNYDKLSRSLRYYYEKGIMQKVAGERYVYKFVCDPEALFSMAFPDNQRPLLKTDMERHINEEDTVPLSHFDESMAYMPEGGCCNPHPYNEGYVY
ELF1, sequence (P32519 whole entry): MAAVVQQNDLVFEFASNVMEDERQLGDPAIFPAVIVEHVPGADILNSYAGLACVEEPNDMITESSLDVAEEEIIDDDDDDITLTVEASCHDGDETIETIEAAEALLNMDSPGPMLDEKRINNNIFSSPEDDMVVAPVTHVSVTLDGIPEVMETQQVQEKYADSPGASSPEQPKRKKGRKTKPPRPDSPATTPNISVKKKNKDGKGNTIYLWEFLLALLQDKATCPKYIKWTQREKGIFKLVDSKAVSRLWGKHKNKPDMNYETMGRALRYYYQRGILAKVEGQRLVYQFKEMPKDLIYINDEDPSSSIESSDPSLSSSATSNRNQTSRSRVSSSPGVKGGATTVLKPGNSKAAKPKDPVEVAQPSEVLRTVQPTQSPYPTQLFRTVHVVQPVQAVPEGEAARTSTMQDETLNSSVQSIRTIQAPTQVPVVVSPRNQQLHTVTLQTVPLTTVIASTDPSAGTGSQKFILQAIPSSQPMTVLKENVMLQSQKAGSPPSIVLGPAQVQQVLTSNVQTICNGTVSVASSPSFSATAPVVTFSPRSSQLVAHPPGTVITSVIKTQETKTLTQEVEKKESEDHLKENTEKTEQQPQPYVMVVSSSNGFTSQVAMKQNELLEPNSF
ELF4, sequence (Q99607 whole entry): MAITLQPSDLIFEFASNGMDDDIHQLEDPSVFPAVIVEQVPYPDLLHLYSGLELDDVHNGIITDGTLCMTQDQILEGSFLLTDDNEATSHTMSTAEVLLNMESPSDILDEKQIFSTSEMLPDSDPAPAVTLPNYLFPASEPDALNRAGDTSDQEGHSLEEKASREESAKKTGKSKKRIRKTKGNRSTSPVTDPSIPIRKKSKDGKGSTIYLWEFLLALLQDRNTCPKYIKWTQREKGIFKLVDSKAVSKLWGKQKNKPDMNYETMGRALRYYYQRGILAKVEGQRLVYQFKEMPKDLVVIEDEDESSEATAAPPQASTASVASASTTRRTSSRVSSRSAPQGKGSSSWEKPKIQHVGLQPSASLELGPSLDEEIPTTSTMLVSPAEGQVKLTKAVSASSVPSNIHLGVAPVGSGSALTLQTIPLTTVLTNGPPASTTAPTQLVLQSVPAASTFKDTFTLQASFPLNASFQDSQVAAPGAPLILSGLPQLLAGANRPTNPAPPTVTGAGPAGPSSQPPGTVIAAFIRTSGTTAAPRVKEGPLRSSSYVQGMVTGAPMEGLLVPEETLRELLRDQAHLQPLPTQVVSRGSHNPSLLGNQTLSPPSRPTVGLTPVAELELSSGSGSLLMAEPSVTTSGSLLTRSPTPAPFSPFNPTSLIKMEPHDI

Sequence: TCACGT
- binding signal (FLI1): 1.28 fold enrichment (6-mer frequency, TF over GST control)
- binding signal (ELK1): 1.3 fold enrichment (6-mer frequency, TF over GST control)
- binding signal (GABPA): 1.31 fold enrichment (6-mer frequency, TF over GST control)
- binding signal (ERG): 1.29 fold enrichment (6-mer frequency, TF over GST control)
- binding signal (ELF1): 1.17 fold enrichment (6-mer frequency, TF over GST control)
- binding signal (EHF): 1.14 fold enrichment (6-mer frequency, TF over GST control)
- binding signal (SPI1): 1.24 fold enrichment (6-mer frequency, TF over GST control)
- binding signal (SPIB): 1.18 fold enrichment (6-mer frequency, TF over GST control)
- binding signal (ELK3): 1.16 fold enrichment (6-mer frequency, TF over GST control)
- binding signal (FEV): 1.19 fold enrichment (6-mer frequency, TF over GST control)
- binding signal (ETV5): 1.24 fold enrichment (6-mer frequency, TF over GST control)
- binding signal (HSF1): 1.13 fold enrichment (6-mer frequency, TF over GST control)
- binding signal (SPIC): 1.19 fold enrichment (6-mer frequency, TF over GST control)
- binding signal (ELF4): 1.23 fold enrichment (6-mer frequency, TF over GST control)
- binding signal (ELK4): 1.27 fold enrichment (6-mer frequency, TF over GST control)
- binding signal (ETV2): 1.02 fold enrichment (6-mer frequency, TF over GST control)
- binding signal (ELF3): 1.01 fold enrichment (6-mer frequency, TF over GST control)
- binding signal (CRX): 1.15 fold enrichment (6-mer frequency, TF over GST control)
- binding signal (ETV1): 1.26 fold enrichment (6-mer frequency, TF over GST control)
